From PubChem BioAssay (Tox21) come the findings set out here.

A short description of test [1]: Human pregnane X receptor (PXR) small molecule agonists, qHTS cell viability counter screen (AID 1346977). Note: nearly all actives have a fitted effect of over 50% in size. Note: potency is the fitted concentration of half-maximal effect. Summed up: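 Fluorescence read-out (CellTiter-Fluor) of viability in PXR-Luc HepG2 cells, multiplexed with the luciferase agonist read. Compounds in DMSO added after 5hr plating; 24hr total exposure at 37C, 5% CO2.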
A general note: Quantitative high-throughput screening tests each substance at several concentrations.

Test [2] is described as follows: Caspase-3/7 induction in HepG2 cells by small molecules, qHTS assay (AID 1346978). Note: nearly all actives have a fitted effect of over 15% in size. In a few lines: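 Wild-type HepG2 cells (2,000/well) were settled 5 h at 37 C, 5% CO2, then exposed to compounds in DMSO for 17 h. Caspase-3/7 activity was read by luminescence 30 min after adding Caspase-Glo 3/7 reagent at room temperature.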
A short description of test [3]: Caspase-3/7 induction in CHO-K1 cells by small molecules, qHTS cell viability counter screen (AID 1346979). Note: nearly all actives have a fitted effect of over 35% in size. Note: potency is the fitted concentration of half-maximal effect. Summed up: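 CHO-K1 wt, 1,500 cells/well; 5hr pre-incubation 37C/5% CO2; compound pin transfer (DMSO); 16hr exposure; CellTiter-Fluor added, 1hr, fluorescence read.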
The nature of test [4]: Caspase-3/7 induction in CHO-K1 cells by small molecules, qHTS assay (AID 1346980). Note: nearly all actives have a fitted effect of over 15% in size. In a few lines: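 Wild-type cells were seeded at 1,500 per well and settled 5 hr at 37 C, 5% CO2, then exposed to DMSO-dissolved compounds for 17 hr. Caspase-Glo 3/7 reagent was added, and luminescence was read after 30min at room temperature.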
Test [5] in a line: Caspase-3/7 induction in HepG2 cells by small molecules, qHTS cell viability counter screen (AID 1346981). Note: nearly all actives have a fitted effect of over 30% in size. Note: potency is the fitted concentration of half-maximal effect. In a few lines: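 Cell viability is measured as a cytotoxicity counter screen alongside the Caspase-Glo 3/7 readout in identical wells. Wild-type HepG2 cells are treated with test compounds for 16 hr at 37 C before CellTiter-Fluor addition and a 1-hr incubation.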
The target in test [6] is Nuclear receptor subfamily 1 group I member 2 (Homo sapiens) (UniProt O75469). In words: Human pregnane X receptor (PXR) small molecule agonists, qHTS assay (AID 1346982). Note: nearly all actives have a fitted effect of over 35% in size. Note: potency is the fitted concentration of half-maximal effect. In a few lines:
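Cells: HepG2 stably carrying PXR-Luc. Medium held 5% charcoal-stripped FBS. Compounds in DMSO added after 5 hr plating, incubated 24 hr, then luminescence quantified with ONE-Glo.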

In test [7] the target is Cytochrome P450 2D6 (Homo sapiens) (UniProt P10635). In words: Cytochrome P450 Family 2 Subfamily D Member 6 (CYP2D6) small molecule antagonists: luciferase reporter qHTS assay (AID 1671196). Note: nearly all actives have a fitted effect of over 50% in size. Note: potency is the fitted concentration of half-maximal effect. Summed up: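 Enzyme and proluciferin substrate were first combined with test chemical for 10 min at room temperature. Adding NADPH regeneration solution started a 1 h reaction, stopped with luciferin detection reagent and read by luminescence 20 min later.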
Chain of Cytochrome P450 2D6 (Homo sapiens) (P10635 whole entry, looked up): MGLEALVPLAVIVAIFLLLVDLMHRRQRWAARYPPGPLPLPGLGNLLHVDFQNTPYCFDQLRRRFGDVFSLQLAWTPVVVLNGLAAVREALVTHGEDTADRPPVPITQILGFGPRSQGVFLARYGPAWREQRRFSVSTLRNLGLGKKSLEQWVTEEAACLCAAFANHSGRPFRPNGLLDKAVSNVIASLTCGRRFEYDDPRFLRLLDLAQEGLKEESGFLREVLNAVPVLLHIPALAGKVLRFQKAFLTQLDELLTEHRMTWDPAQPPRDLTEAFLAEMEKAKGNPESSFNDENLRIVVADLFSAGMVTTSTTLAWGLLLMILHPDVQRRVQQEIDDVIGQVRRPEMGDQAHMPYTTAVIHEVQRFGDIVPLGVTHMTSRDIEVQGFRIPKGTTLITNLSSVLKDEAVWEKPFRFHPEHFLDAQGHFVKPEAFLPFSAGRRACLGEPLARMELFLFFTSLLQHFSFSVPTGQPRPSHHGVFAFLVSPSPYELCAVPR
(A reporter such as luciferase makes a cellular process visible.)

Values joined by “and” are separate entries in the source; they are usually repeats but may differ in a detail not shown here. Equal entries are not always repeated. Records with an inconclusive call do not appear. A structure can be active in one record and inactive in another. Active and inactive are the calls of the source. Calls come from the whole dose curve; as a rule, active = well fitted curve in the direction sought with a large enough effect in the repeat runs; inconclusive = weak or mixed curves; inactive = no such curve, though single readings can be large; an effect the other way counts as inactive or inconclusive.

Chain of Nuclear receptor subfamily 1 group I member 2 (Homo sapiens) (O75469 whole entry, looked up): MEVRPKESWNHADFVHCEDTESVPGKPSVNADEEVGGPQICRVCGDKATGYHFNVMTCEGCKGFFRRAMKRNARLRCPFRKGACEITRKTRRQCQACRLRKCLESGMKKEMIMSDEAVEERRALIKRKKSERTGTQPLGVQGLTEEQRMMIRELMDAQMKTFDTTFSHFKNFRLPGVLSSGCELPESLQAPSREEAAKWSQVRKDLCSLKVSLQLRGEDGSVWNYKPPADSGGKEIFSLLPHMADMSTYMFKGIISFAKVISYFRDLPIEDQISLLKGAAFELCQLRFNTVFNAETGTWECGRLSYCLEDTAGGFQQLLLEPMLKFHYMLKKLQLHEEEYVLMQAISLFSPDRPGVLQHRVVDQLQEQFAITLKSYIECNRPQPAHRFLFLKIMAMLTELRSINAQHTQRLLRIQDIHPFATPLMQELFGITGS

Regarding `O=C(c1cc(O)c(O)c(O)c1)c1ccc(O)c(O)c1O`, the Potency in test [1] was 39.8 µM (active) and 61.1 µM (active); in test [3], 48.4 µM (active) and 54.5 µM (active) and 29.8 µM (active); in test [5], 54.3 µM (active) and 30.6 µM (active); in test [7], 31.6 µM (active) and inactive. The Potency result in test [2], in test [4] and in test [6] was “inactive” in each case.
Consider `COCC(C)O` (stereo not drawn), for which the Potency result in test [1], in test [2], in test [3], in test [4], in test [5] and in test [6] was “inactive” in each case. Further, the Potency entry in test [7] is “inactive”.
Consider `CCCCCCC(C)(C)S`, for which the Potency result in test [1], in test [2], in test [3], in test [4], in test [5] and in test [7] was “inactive” throughout. The Potency in test [6] was 30.9 µM (active) and inactive.
With `O=C1CCCCC1`, the Potency result in test [1], in test [2], in test [3], in test [4], in test [5] and in test [6] was “inactive” throughout. The Potency entry in test [7] was “inactive”.
For the compound `CC(C)(C)C(=O)C1C(=O)c2ccccc2C1=O`, the Potency in test [1] was 50.1 µM (active); in test [3] it was 27 µM (active) and 43.3 µM (active); in test [5], 60.5 µM (active); in test [6] it was 60.5 µM (active) and inactive. Further, the Potency entry in test [2], in test [4] and in test [7] was “inactive” throughout.
`CCCCC(CC)C(=O)OCCOCCOCCOC(=O)C(CC)CCCC` (stereo not drawn): the Potency entry in test [1], in test [2], in test [3], in test [4], in test [5] and in test [6] was “inactive” each time. Further, the Potency entry in test [7] is “inactive”.
`C=C(C)C(=O)OCCCCCCCCCCCC`: the Potency entry in test [1], in test [2], in test [3], in test [4], in test [5] and in test [6] was “inactive” in each case. Also, the Potency result in test [7] is “inactive”.
As for `OC1CCCC1`, the Potency result in test [1], in test [2], in test [3], in test [4], in test [5] and in test [7] was “inactive” in each case. Also, the Potency in test [6] was 30.6 µM (active) and inactive.
`O=[N+]([O-])c1cccc(Cl)c1`: the Potency result in test [1], in test [2], in test [3], in test [4], in test [5] and in test [6] was “inactive” each time. For the same compound, the Potency result in test [7] was “inactive”.
As for `O=Nc1ccc(O)cc1`, the Potency result in test [1], in test [2], in test [4], in test [5] and in test [6] was “inactive” in each case. Moreover, the Potency is 47.4 µM (active) and inactive in test [3]; 39 µM (active) in test [7].
In the case of `CCCCC/C=C\C/C=C\CCCCCCCC(=O)OC`, the Potency entry in test [1], in test [2], in test [4] and in test [5] was “inactive” throughout. The Potency result in test [3] was “inactive and 61.1 µM (active)”; in test [6], 67.8 µM (active) and 61.1 µM (active); in test [7] it was 35.6 µM (active).
Consider `CCOC(=O)C1OC1c1ccccc1` (stereo not drawn), for which the Potency entry in test [1], in test [2], in test [3], in test [4], in test [5] and in test [6] was “inactive” throughout. Moreover, the Potency result in test [7] was “inactive”.
Regarding `CCCCCCCCC`, the Potency entry in test [1], in test [2], in test [3], in test [4], in test [5] and in test [6] was “inactive” in each case. Further, in test [7], the Potency entry was “inactive”.
Turning to `C=C1C2CCC(C2)C1(C)C` (stereo not drawn), the Potency entry in test [1], in test [2], in test [3], in test [4], in test [5] and in test [6] was “inactive” each time. In test [7], the Potency entry was “inactive”.
For `CC(C)(C)C1CCC(O)CC1` (stereo not drawn), the Potency entry in test [1], in test [2], in test [3], in test [4], in test [5] and in test [6] was “inactive” in each case. Further, the Potency entry in test [7] is “inactive”.
Turning to `Cn1c([N+](=O)[O-])cnc1COC(N)=O`, the Potency result in test [1], in test [2], in test [3], in test [4], in test [5] and in test [6] was “inactive” in each case. The Potency entry in test [7] is “inactive”.
As to `c1ccc2[nH]cnc2c1`, the Potency result in test [1], in test [2], in test [3], in test [4], in test [5] and in test [6] was “inactive” each time. The Potency entry in test [7] was “inactive”.
`O=C(O)c1ccc([N+](=O)[O-])cc1`: the Potency result in test [1], in test [2], in test [3], in test [4], in test [5] and in test [6] was “inactive” each time. In addition, the Potency result in test [7] is “inactive”.
As for `OCC1CCCO1` (stereo not drawn), the Potency result in test [1], in test [2], in test [3], in test [4], in test [5] and in test [6] was “inactive” throughout. In addition, the Potency result in test [7] is “inactive”.
As for `O=C(Oc1ccccc1)c1ccc(O)cc1`, the Potency entry in test [1], in test [2], in test [3], in test [4], in test [5] and in test [6] was “inactive” each time. For the same compound, the Potency entry in test [7] is “inactive”.
For the compound `Cc1cc(O)c2c(c1)C(=O)c1cc(O)cc(O)c1C2=O`, the Potency was 29.9 µM (active) in test [1]; 48.6 µM (active) in test [3]; 26.7 µM (active) and 21.7 µM (active) in test [5]; 29.9 µM (active) and 21.7 µM (active) in test [6]. Besides, the Potency result in test [2], in test [4] and in test [7] was “inactive” each time.
For `CCc1ccc(O)cc1`, the Potency entry in test [1], in test [2], in test [3], in test [4], in test [5] and in test [6] was “inactive” each time. The Potency entry in test [7] was “inactive”.
Turning to `C=C(C#N)C(=O)OCC`, the Potency entry in test [1], in test [2], in test [4], in test [5] and in test [6] was “inactive” each time. Moreover, the Potency result is “inactive and 61.1 µM (active)” in test [3]; 44.7 µM (active) in test [7].
`Cc1ccc(C)c(C)c1`: the Potency entry in test [1], in test [2], in test [3], in test [4], in test [5] and in test [6] was “inactive” each time. In addition, the Potency result in test [7] was “inactive”.
